Bioassay records: PubChem BioAssay, several laboratories
PLAP act – activates human placental alkaline phosphatase; purified PLAP enzyme, luminescent substrate read-out; stronger effect = higher value; 1.2% of 96,000 active; activation fold at 20 µM; in the data active = activation fold above about 2
S1P2 agonist – agonists of human S1P2 receptor. activation, % at 4.5 µM. AID 729. S1P2-expressing cell line, agonist reporter read-out. O95136. 0.46% of 97,000 active; in the data active = activation above about 16%
Target sequence (O95136 whole entry, looked up): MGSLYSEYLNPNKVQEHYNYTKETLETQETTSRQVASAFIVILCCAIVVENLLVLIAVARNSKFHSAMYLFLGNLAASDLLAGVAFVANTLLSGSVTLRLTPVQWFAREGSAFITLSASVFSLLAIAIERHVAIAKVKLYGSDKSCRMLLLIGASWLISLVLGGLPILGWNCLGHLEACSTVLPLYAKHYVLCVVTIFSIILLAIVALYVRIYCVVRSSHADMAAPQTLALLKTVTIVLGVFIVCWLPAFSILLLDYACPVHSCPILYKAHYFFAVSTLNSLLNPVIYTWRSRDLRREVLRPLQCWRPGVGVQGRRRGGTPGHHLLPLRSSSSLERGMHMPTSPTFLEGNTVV
S1P2 blocker – antagonists of human S1P2 receptor; cell-based S1P2 antagonist assay, inhibition at 5 uM; inhibition, % at 5 µM; 0.21% of 97,000 active; in the data active = inhibition above about 45%;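 note: CRE beta-lactamase reporter cells expressing human S1P2 stimulated with S1P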
GALR2 blocker – GALR2 (human) receptor antagonism; O43603; GALR2-expressing cells, antagonist mode; inhibition, % at 4 µM; 0.39% of 140,000 active; AID 828; in the data active = inhibition above about 27%;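 note: cells stimulated with galanin 1-16 at roughly its EC80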
GALR2 ag – agonists of human galanin receptor 2 (GALR2). O43603. GALR2-expressing cells, agonist activation read-out. activation, % (test concentration not listed). 0.48% of 140,000 active. AID 803; in the data active = activation above about 5%, passing the limit was not always enough
Hits are given with their value; - = inactive; . = no result given. Only some compounds are listed: those with a hit (about 2% of all), similar ones and a draw of the others.

SMILES	PLAP act	S1P2 agonist	S1P2 blocker	GALR2 blocker	GALR2 ag
O=C(c1ccco1)N1CCN(c2cc(C(F)(F)F)nc3ncnn23)CC1	-	-	-	-	-
Cc1ccc(C(=O)NC(=S)NNC(=O)c2ccccc2[N+](=O)[O-])cc1	.	-	-	-	-
CCc1ccc(C(=O)CSc2ncn[nH]2)cc1	2.4	-	-	-	-
CCN(CC)CCCNc1cc2n(c(=O)n1)CCc1cc(OC)c(OC)cc1-2	-	-	-	-	-
NC(=O)c1ncn([C@@H]2O[C@H](CO)[C@@H](O)[C@H]2O)c1O	.	.	.	-	-
Cc1cc(NCCCn2ccnc2)n2ncc(-c3ccccc3)c2n1	2.3	-	-	-	-
CC(=O)Nc1ccc(NC(=O)/C(Cl)=C/c2ccccc2)cc1	-	35	-	-	-
COCCCn1c(-c2ccc(Cl)cc2)n[nH]c1=S	-	-	-	-	-
O=C(NCc1ccc(F)cc1)C(=O)NCC1OCCN1S(=O)(=O)c1cccs1 (configuration not stated)	.	.	.	-	-
COc1ccc(C(=O)c2sc(NC(C)C)nc2N)cc1OC	-	-	-	-	-
Brc1ccc2[nH]c3c(N4CCc5ccccc5C4)ncnc3c2c1	-	-	-	-	-
CCc1ccc(N2C(=O)CC(N3CCC(C(=O)OC)CC3)C2=O)cc1 (configuration not stated)	-	27	-	-	-
COCCCNC(=O)c1cc2c(=O)n3cccc(C)c3nc2n(C(C)C)c1=N	-	-	-	-	-
COc1ccc(Cl)cc1N(CC(=O)Nc1ccccc1SC)S(C)(=O)=O	-	-	-	-	-
Cc1cc(C)n2nc(SCC(=O)Nc3c(C)n(C)n(-c4ccccc4)c3=O)nc2n1	-	-	-	-	-
Cc1ccc(C(=O)CSc2ncn[nH]2)cc1	2.3	-	-	-	-
CCC(=O)N1CCN(c2ccc(NC(=O)c3cc4ccccc4o3)cc2Cl)CC1	-	-	51	-	-
COC(=O)c1ccc(COc2ncnc3c(Cl)cc(Cl)cc23)o1	-	-	-	-	-
CCCCNC(=O)NS(=O)(=O)c1ccc(NS(=O)(=O)c2ccccc2)cc1	-	-	-	-	-
COc1cc2c(cc1OC)C(c1ccc(-c3ccccc3Cl)o1)=NCC2	-	37	-	-	-
COc1cc2c(cc1OC)C(c1ccc(-c3ccc(Cl)cc3Cl)o1)=NCC2	-	34	-	-	-
COc1ccc2c(c1)C(C)CC(C)(C)N2C(=O)CSc1ncn[nH]1 (configuration not stated)	2.4	-	-	-	-
COc1cc(OC)c(-c2nnc(-c3ccc(OC)c(OC)c3OC)o2)cc1OC	-	16	-	-	-
COc1cc2c(cc1OC)-c1cc(N3CCCc4ccccc43)nc(=O)n1CC2	-	41	-	-	-
O=C(Nc1ccc(N2CCN(C(=O)c3ccccc3)CC2)c(Cl)c1)c1ccco1	-	-	-	-	-
SMILES	PLAP act	S1P2 agonist	S1P2 blocker	GALR2 blocker	GALR2 ag
COc1ccccc1-c1cc(C(F)(F)F)nc(S(=O)(=O)CCCC(=O)O)n1	-	-	-	-	-
O=C(c1ccccc1)C(CCC(CN1CCOCC1)C(=O)c1ccccc1)CN1CCOCC1 (configuration not stated)	-	-	53	-	-
COCc1cc(=O)[nH]c(Nc2nc(C)c3cc(OC)ccc3n2)n1	2.1	-	-	-	-
COc1ccc(N=c2oc3cc(O)ccc3cc2C(=O)NCC2CCCO2)cc1 (configuration not stated)	-	18	-	-	16
COc1ccc(N=c2oc3cc(O)ccc3cc2C(=O)NCC2CCCO2)c(OC)c1 (configuration not stated)	-	37	-	-	68
CCN(CC)CCCNc1nc2cc(OC)c(OC)cc2c2nc(-c3ccccc3)nn12	2	-	-	-	-
CC(C)NC(=O)c1sc2nc3c(c(-c4cccs4)c2c1N)CN(C)CC3	2	-	-	-	-
CCOc1ccc(NC(=O)N[C@@H](CCSC)C(=O)OC)cc1	-	-	-	-	-
c1ccc(CN2CCN(C3=Nc4cccc5cccc3c45)CC2)cc1	-	-	-	-	-
O=C(O)CNS(=O)(=O)c1ccc(Br)s1	-	.	.	-	-
CCCc1nn(C)c(C(=O)Nc2ccc3ccccc3c2)c1Cl	.	.	.	-	-
COc1cc2c(cc1OC)C(c1ccc(-c3cc(Cl)ccc3Cl)o1)=NCC2	-	39	-	-	-
Cc1ccc(-c2cc(-c3ccc(Cl)cc3)c(C#N)c(N)n2)o1	-	19	-	-	13
Cc1nn(-c2cccc(Cl)c2)c(Cl)c1/C=N/NC(=O)c1cccs1	.	.	.	-	5.0
Cc1cc(NC(=O)CCS(=O)(=O)c2nc(-c3ccccc3)cc(C(F)(F)F)n2)no1	-	.	.	.	.
CCCNC(=O)c1cc2nc(-c3ccccc3)cc(C(F)(F)F)n2n1	.	-	-	-	-
COc1ccc(CSC(=N)N)cc1[N+](=O)[O-]	2.7	-	-	-	-
COc1ccc(C(=O)NNC(=O)CSc2nnc(COc3ccc4ccccc4c3)n2C)cc1	-	-	-	-	-
COc1ccc(C(=O)NNC(=O)CSc2nnc(COc3ccccc3)n2C)cc1	2	-	-	-	-
COCCn1c(SCc2nc3sc(C(=O)OC)c(C)c3c(=O)[nH]2)nc2ccccc21	-	-	-	-	-
Cc1cc(=O)oc(C)c1C(=O)OCC(=O)c1ccc(Cl)cc1	-	-	-	-	-
COC(=O)/C=C1\S/C(=N/NC(=O)c2ccccc2)NC1=O	2.5	-	-	-	-
Cn1c(SCc2nc3ccccc3[nH]2)nnc1-c1cccs1	-	-	-	-	-
CCc1nc(N2CCN(Cc3ccc4c(c3)OCO4)CC2)c2oc3ccccc3c2n1	-	-	-	-	-
O=C(Nc1ccccc1)c1sc2cc(C(F)(F)F)cnc2c1-c1cccs1	-	-	46	-	-
SMILES	PLAP act	S1P2 agonist	S1P2 blocker	GALR2 blocker	GALR2 ag
CCCC(=O)N1CCN(c2ccc(NC(=O)c3cc4ccccc4o3)cc2Cl)CC1	-	-	76	-	-
COc1cc2c(cc1OC)C(c1ccc(-c3ccc(Cl)c(Cl)c3)o1)=NCC2	-	19	-	-	-
O=C(NCC(c1cccs1)N1CCOCC1)c1ccccc1NS(=O)(=O)c1cc([N+](=O)[O-])ccc1Cl (configuration not stated)	.	.	.	-	-
C=CCn1c(=N)c(C(=O)NCCCOC)cc2c(=O)n3cc(C)ccc3nc21	-	19	-	-	16
COc1ccc(C(=O)Nc2nc3c(s2)CCCC3)cc1S(=O)(=O)N1CCCc2ccccc21	.	.	.	-	-
CC(=O)Nc1ccc(NC(=S)Nc2ccccc2)cc1	-	-	-	-	-
CCOc1ccc(N=c2oc3cc(O)ccc3cc2C(=O)NCC2CCCO2)cc1 (configuration not stated)	-	-	-	-	-
CC1=NOC(=O)/C1=C\c1ccc(-c2cc(Cl)ccc2Cl)o1	-	-	-	-	-
O=C(COC(=O)C1CCN(/C=C/C(=O)C(F)(F)F)CC1)Nc1cccc(F)c1	.	.	.	-	-
Cc1ccc(N=c2oc3cc(O)ccc3cc2C(N)=O)cc1	-	17	-	-	42
CC(C)N1C(=O)S/C(=C/c2cccnc2)C1=O	-	-	-	-	-
FC(F)(F)c1cnc(Oc2ccccc2-c2nnco2)c(Cl)c1	2.3	-	-	-	-
O=C(NNC1=C(C(=O)C(F)(F)F)CCC1)c1ccccc1O	-	-	-	-	-
CC(=O)N1CCc2cc(S(=O)(=O)NC(CC(C)C)C(=O)Nc3cc(C(=O)O)ccc3C)ccc21 (configuration not stated)	-	.	.	-	-
CCn1c(C(=O)N2CCC(C(=O)NCCCSC3CCCCC3)CC2)cc2sccc21	-	-	-	-	-
